From article PMC5700166

Key:
[1] = molecular target: T1, GST-Nv-NF-kB (Ser allele) (Nematostella vectensis, UniProt A7UNT2 2-411); test: protein-binding microarray (PBM); PBM: ~300 nM protein, 6 mM HEPES pH 7.8, 80 mM KCl, 0.5 mM EDTA, 0.5 mM EGTA, 6% glycerol, 35 ng/ul poly-dIdC, 1% milk, 1 h, room temperature; Ap Aiptasia and Nv Nematostella (sea anemones) / Co Capsaspora / Aq Amphimedon (sponge) / Dm Drosophila / Hu human; RHD is the Rel homology domain; high values mean tight binding; settings: dsDNA, one strand shown
T1 sequence: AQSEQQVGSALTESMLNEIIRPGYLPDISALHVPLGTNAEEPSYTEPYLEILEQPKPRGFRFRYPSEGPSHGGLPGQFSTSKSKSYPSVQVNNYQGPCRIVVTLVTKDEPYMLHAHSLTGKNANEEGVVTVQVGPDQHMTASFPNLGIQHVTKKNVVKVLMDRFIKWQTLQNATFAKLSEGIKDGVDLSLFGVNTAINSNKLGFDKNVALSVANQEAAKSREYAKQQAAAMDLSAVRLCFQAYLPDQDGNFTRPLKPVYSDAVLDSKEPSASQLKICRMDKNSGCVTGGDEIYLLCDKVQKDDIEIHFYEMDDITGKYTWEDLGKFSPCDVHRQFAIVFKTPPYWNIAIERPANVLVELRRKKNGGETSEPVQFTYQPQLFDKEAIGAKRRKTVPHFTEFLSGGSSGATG

GST-Hu-p50 = GST-Hu-p50 (Homo sapiens, UniProt P19838 7-356); test: as above; settings: dsDNA, one strand shown
Chain of GST-Hu-p50 (P19838 7-356): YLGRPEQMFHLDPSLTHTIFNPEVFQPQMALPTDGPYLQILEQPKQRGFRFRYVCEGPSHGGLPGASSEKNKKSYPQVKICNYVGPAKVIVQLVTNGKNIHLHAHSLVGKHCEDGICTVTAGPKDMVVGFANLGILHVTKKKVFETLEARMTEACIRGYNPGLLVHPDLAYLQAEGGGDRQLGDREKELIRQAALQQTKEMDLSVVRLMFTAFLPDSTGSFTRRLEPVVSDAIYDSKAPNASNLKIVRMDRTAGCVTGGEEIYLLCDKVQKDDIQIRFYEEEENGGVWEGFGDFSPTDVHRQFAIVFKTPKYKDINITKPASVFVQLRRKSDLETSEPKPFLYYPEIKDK

Row | Sequence | binding signal [1] [z-score] | binding signal (GST-Hu-p50) [z-score]
1 | CCGATTAACATCAGGGGGAGAGATGATGTTAATCGGGTCTTGATTCGCTTGACGCTGCTG | 4.36 | 4.17
2 | CCGATTAACATCAAATTCCCAGCTGATGTTAATCGGGTCTTGATTCGCTTGACGCTGCTG | 3.85 | 2.81
3 | CCGATTAACATCAGGGGGTAATATGATGTTAATCGGGTCTTGATTCGCTTGACGCTGCTG | 5.13 | 4.43
4 | CCGATTAACATCAGGATTTTACCTGATGTTAATCGGGTCTTGATTCGCTTGACGCTGCTG | 3.67 | 2.65
5 | CCGATTAACATCAGGGGGTAAAATGATGTTAATCGGGTCTTGATTCGCTTGACGCTGCTG | 6.35 | 4.51
6 | CCGATTAACATCAGGGAGTTCCATGATGTTAATCGGGTCTTGATTCGCTTGACGCTGCTG | 2.53 | 2.54
7 | CCGATTAACATCAGGGACGGAAATGATGTTAATCGGGTCTTGATTCGCTTGACGCTGCTG | 2.34 | 2.19
8 | CCGATTAACATCAGGGGCACCCCTGATGTTAATCGGGTCTTGATTCGCTTGACGCTGCTG | 2.72 | 3.94
9 | CCGATTAACATCAGGACTCTCCCTGATGTTAATCGGGTCTTGATTCGCTTGACGCTGCTG | 2.28 | 3.64
10 | CCGATTAACATCATGGGGACGACTGATGTTAATCGGGTCTTGATTCGCTTGACGCTGCTG | 2.44 | 2.41
11 | CCGATTAACATCAGGGGTTTCACTGATGTTAATCGGGTCTTGATTCGCTTGACGCTGCTG | 2.32 | 4.22
12 | CCGATTAACATCAAGCGTTTCCCTGATGTTAATCGGGTCTTGATTCGCTTGACGCTGCTG | 3.6 | 1.47
